This is an account of results in PMC4336329 (PLoS ONE, 2015).

Out of some 310,000 compounds screened, about 14,000 (4.5%) showed an effect of 50% or more. Effects have a minus sign here. The list comes from a sample in which strong results are over-represented; it also holds similar structures and randomly drawn compounds.
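Note: peak tail current of the secondary pulse compared with the same well before compound.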

human ether-à-go-go-related gene (hERG) potassium channel, sequence (Q12809 whole entry, looked up): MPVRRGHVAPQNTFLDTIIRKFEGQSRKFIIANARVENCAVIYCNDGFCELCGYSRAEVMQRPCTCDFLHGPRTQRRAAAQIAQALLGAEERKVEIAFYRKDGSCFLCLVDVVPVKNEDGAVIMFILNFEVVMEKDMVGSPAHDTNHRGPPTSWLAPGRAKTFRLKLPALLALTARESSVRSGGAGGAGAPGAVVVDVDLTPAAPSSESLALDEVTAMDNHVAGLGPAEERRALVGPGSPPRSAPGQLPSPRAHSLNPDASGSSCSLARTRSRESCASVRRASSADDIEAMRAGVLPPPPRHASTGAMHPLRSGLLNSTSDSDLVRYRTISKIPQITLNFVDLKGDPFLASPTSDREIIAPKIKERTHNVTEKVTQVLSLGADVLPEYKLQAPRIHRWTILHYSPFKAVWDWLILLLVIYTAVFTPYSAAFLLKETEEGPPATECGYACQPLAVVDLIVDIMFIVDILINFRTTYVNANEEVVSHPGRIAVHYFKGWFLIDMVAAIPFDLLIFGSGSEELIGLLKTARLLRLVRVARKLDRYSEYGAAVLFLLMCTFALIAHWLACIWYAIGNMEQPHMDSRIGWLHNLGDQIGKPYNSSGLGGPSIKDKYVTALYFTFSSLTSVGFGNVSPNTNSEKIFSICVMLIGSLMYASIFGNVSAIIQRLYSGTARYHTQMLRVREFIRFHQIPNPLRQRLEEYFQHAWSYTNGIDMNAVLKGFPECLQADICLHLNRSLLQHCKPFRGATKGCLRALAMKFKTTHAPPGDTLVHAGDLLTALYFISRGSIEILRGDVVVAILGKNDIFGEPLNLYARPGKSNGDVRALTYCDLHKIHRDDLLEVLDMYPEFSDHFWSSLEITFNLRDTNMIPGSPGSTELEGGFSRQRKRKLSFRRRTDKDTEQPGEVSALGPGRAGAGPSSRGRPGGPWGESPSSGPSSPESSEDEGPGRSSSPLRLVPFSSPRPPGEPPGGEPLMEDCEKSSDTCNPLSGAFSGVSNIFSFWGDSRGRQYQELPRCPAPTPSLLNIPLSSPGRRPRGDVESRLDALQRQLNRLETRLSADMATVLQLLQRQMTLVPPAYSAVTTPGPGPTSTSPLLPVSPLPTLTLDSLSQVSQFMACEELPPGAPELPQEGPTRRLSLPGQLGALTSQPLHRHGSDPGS

This assay addresses human ether-à-go-go-related gene (hERG) potassium channel (human, UniProt Q12809). Kind of assay: primary screen, population patch clamp on CHO cells stably expressing hERG; higher = less effect of the substance.
With `CN(C)CCNc1nc2c(c(=O)[nH]c(=O)n2C)n1CC(O)COc1ccc(Cl)cc1Cl` (stereo not shown), the “hERG current change (%, negative = inhibition) at 10uM” value is given as -55%.

With `O=C(C[n+]1ccc(C(=O)c2ccccc2)cc1)Nc1ccc(C(F)(F)F)cc1.[Cl-]`, the “hERG current change (%, negative = inhibition) at 10uM” value was found to be -11.6%.

Regarding `CN(CC(=O)NCc1ccccc1)Cc1cccc(F)c1.O=C(O)C(=O)O`, the “hERG current change (%, negative = inhibition) at 10uM” value amounted to 9.59%.

For the molecule `Cc1cc(N2CCC(C)CC2)nc(-n2nc(C)cc2C)n1`, the “hERG current change (%, negative = inhibition) at 10uM” value is reported as -30.3%.

On to `CCOC(=O)C1(Cc2ccc(OC)cc2)CCN(C(=O)c2csc(C)n2)CC1`, for which the “hERG current change (%, negative = inhibition) at 10uM” value is given as 2.99%.

Regarding `CCOC(=O)c1cc(CC)sc1/N=C/C1C(=O)CCCC1=O`, the “hERG current change (%, negative = inhibition) at 10uM” value was 10.9%.

As for `COc1ccccc1C(=O)NC(CCSC)C(=O)N1CCN(C/C=C/c2ccccc2)CC1` (stereo not shown), the “hERG current change (%, negative = inhibition) at 10uM” value is recorded as -109%.

As to `C=CCN(c1ccccc1)S(=O)(=O)c1cccc(C(=O)NC2CCN(Cc3ccccc3)CC2)c1`, the “hERG current change (%, negative = inhibition) at 10uM” value was -65.3%.

Turning to `Cc1ccc(C)c(CN2CCCN(C(=O)Cn3ncc4c3-c3ccccc3OC4)C2)c1`, the “hERG current change (%, negative = inhibition) at 10uM” value was -2.82%.

Regarding `O=C(CC1(c2ccc(Cl)cc2)C2CC3CC(C2)CC1C3)NCCO` (stereo not shown), the “hERG current change (%, negative = inhibition) at 10uM” value worked out at -7.17%.

Consider `O=C1CC(C(=O)N2CCCc3ccccc32)CN1c1ccc(F)cc1` (stereo not shown), for which the “hERG current change (%, negative = inhibition) at 10uM” value was -22.2%.

In the case of `COC(=O)C1=C(C)N(Cc2ccccc2)C(=O)N[C@H]1c1ccc(Br)cc1`, the “hERG current change (%, negative = inhibition) at 10uM” value was -10.9%.

On to `CN1CCN(CCOC2c3ccccc3CSc3ccc(Cl)cc32)CC1.O=C(O)/C=C\C(=O)O` (stereo not shown), for which the “hERG current change (%, negative = inhibition) at 10uM” value is -57.2%.

In the case of `CC(=O)c1c(N2CCOCC2)nc(=S)n(-c2ccc([N+](=O)[O-])cc2)c1C`, the “hERG current change (%, negative = inhibition) at 10uM” value is -46.2%.

Take `COc1ccc(NC(=O)C/C(C)=N/NC(=O)c2cnccn2)cc1`: the “hERG current change (%, negative = inhibition) at 10uM” value is given as 15.5%.

For the molecule `O=C(Nc1ccccc1N1CCOCC1)c1ccc(F)c(S(=O)(=O)N2CCOCC2)c1`, the “hERG current change (%, negative = inhibition) at 10uM” value is reported as -12.6%.

Regarding `COc1cc(/C=C/C(=O)NC(C)C2CC3CCC2C3)cc(OC)c1OC` (stereo not shown), the “hERG current change (%, negative = inhibition) at 10uM” value worked out at 10.6%.

For `CCCCN1C(=O)c2ccc(C(=O)Nc3ccccc3N3CCOCC3)cc2C1=O`, the “hERG current change (%, negative = inhibition) at 10uM” value is 7.18%.

Consider `Cl.Nc1ccc2c(c1)OCCOCCOCCOCCOCCO2`, for which the “hERG current change (%, negative = inhibition) at 10uM” value was -33.5%.

As to `COc1ccc(S(=O)(=O)Cc2ccc(C(=O)NC3CCC(C)CC3)o2)cc1` (stereo not shown), the “hERG current change (%, negative = inhibition) at 10uM” value stood at -15.8%.

Consider `O=C(COc1cc(Cl)c(Cl)cc1Cl)N1CCN(c2ccccn2)CC1`, for which the “hERG current change (%, negative = inhibition) at 10uM” value is recorded as 16%.

`CCCn1c(CC)nc([N+](=O)[O-])c1Sc1ccc(C)cc1`: the “hERG current change (%, negative = inhibition) at 10uM” value is recorded as -0.08%.

As to `O=C1c2ccccc2C(=O)N1OCc1ccccc1[N+](=O)[O-]`, the “hERG current change (%, negative = inhibition) at 10uM” value is reported as 23.7%.

Regarding `CCCCn1c(Cc2ccccc2)nnc1SCC(=O)N1CCOCC1`, the “hERG current change (%, negative = inhibition) at 10uM” value came to 0.754%.

On to `COc1ccc(C(=O)C2CCCN(C(=O)c3ccoc3C)C2)cc1F` (stereo not shown), for which the “hERG current change (%, negative = inhibition) at 10uM” value is reported as -6.04%.

For `COc1cccc(-n2c(O)c(C=NCc3ccccn3)c3ccccc3c2=O)c1`, the “hERG current change (%, negative = inhibition) at 10uM” value is given as -26.2%.

Take `O=C(C1=C[C@@H](c2coc3ccccc3c2=O)C[C@@H](OCc2ccc(CO)cc2)O1)N1CCN(Cc2ccc3c(c2)OCO3)CC1`: the “hERG current change (%, negative = inhibition) at 10uM” value is listed as -66.1%.

Consider `O=C(NCCN1CCCCC1)Nc1ccc([N+](=O)[O-])cc1`, for which the “hERG current change (%, negative = inhibition) at 10uM” value was found to be -41.4%.

As for `CCOc1ccc(N2CC(NC(=O)c3cccc4ccccc34)CC2=O)cc1` (stereo not shown), the “hERG current change (%, negative = inhibition) at 10uM” value is given as 3.75%.

Consider `Fc1ccc(CSc2nnc(CN3CCOCC3)n2-c2ccccc2)c(Cl)c1`, for which the “hERG current change (%, negative = inhibition) at 10uM” value was -24%.

Take `Cc1cccc2cc(/C=N/NC(=O)c3ccccc3O)c(Cl)nc12`: the “hERG current change (%, negative = inhibition) at 10uM” value is reported as -2.17%.

As for `O=C(O)c1cccc(S(=O)(=O)Nc2ccc3c(c2)OCO3)c1`, the “hERG current change (%, negative = inhibition) at 10uM” value is 23.4%.

For `COC(=O)c1cc(S(=O)(=O)NCC2CCN(Cc3ccccc3F)CC2)c[nH]1`, the “hERG current change (%, negative = inhibition) at 10uM” value is reported as -21.4%.

As for `O=C(NCCN1CCOCC1)c1ccccc1-c1ccccc1`, the “hERG current change (%, negative = inhibition) at 10uM” value came out at 0.439%.

`O=C1C(Cl)=C(N2CCOCC2)C(=O)N1c1ccccc1F`: the “hERG current change (%, negative = inhibition) at 10uM” value stood at 20.3%.

In the case of `CCCCC1=CC2=CC(=O)C(C)(OC(=O)CC)C(=O)C2=CN1Cc1ccco1` (stereo not shown), the “hERG current change (%, negative = inhibition) at 10uM” value was -32%.

As to `Cc1cccc(OCC(=O)O/N=C(\N)Cc2ccc([N+](=O)[O-])cc2)c1`, the “hERG current change (%, negative = inhibition) at 10uM” value is given as -32.5%.

As to `CC1CCN(CC(=O)Nc2ccc(N3CCCCCC3)cc2)CC1.O=C(O)C(=O)O`, the “hERG current change (%, negative = inhibition) at 10uM” value is -14.1%.

Turning to `Cc1ccnc(NC(=O)c2ccc(Cl)c(S(=O)(=O)N3CCCCC3)c2)c1`, the “hERG current change (%, negative = inhibition) at 10uM” value was -79.1%.

Consider `O=C(NCc1ccc2c(c1)OCO2)Nc1ccc([N+](=O)[O-])cc1`, for which the “hERG current change (%, negative = inhibition) at 10uM” value is reported as 21.1%.

For `CCOC(=O)C1(CCc2ccccc2)CCN(C(=O)Cc2nonc2C)CC1`, the “hERG current change (%, negative = inhibition) at 10uM” value is -21.4%.

With `Cc1ccc(NCc2nnc(SCC(=O)Nc3ccccc3)n2CC2CCCO2)c(C)c1` (stereo not shown), the “hERG current change (%, negative = inhibition) at 10uM” value was -0.0882%.

Consider `O=C(Oc1ccc2ccc(=O)oc2c1)c1ccco1`, for which the “hERG current change (%, negative = inhibition) at 10uM” value was -73.1%.
